Our source for the composite z-score, composite Z-score and z-score values is PubChem BioAssay.

Activity calls are given as the source filed them.

Assay [1] deals with Albumin (Bos taurus) (UniProt P02769). Nature of the assay: bovine serum albumin binders on microarray, profiling panel, artefact control for SMM control protein annotation, biochemical, small-molecule microarray, Alexa647 label, 635/667 nm fluorescence (AID 1118).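 Also: score merges 667 nm emission intensity and signal-to-noise per printed compound spot.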 As to conditions: BSA-A647 binding, fluorescence 635 nm, higher = more signal.
The nature of assay [2]: small-molecule microarray binders of probe aXIP, primary screen, biochemical, NeuroSMM set, 635/667 nm fluorescence (AID 1119).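 Also: probe is the protein aXip251-270 applied at 1 µg/mL to compound-printed slides; binding of probe to printed compounds measured as 667 nm fluorescence plus signal to noise.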 The following applies: higher = more signal, called active from +8 up or from −8 down.
A short description of assay [3]: small-molecule binders of probe aNOTCH3, primary screen, biochemical, small-molecule microarray, 635/667 nm fluorescence (AID 1120).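 Also: probe is a biotin-tagged antibody raised against NOTCH3 rather than NOTCH3 protein; score merges spot fluorescence near 667 nm with spot signal to noise.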 As to conditions: higher = more signal.
A short description of assay [4]: small-molecule binders of probe aNOTCH2, primary screen, biochemical, small-molecule microarray, 635/667 nm fluorescence (AID 1121).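 Also: score merges feature fluorescence read at 667 nm with its signal to noise.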 The following applies: higher = more signal.
Assay [5] has as its target Carbonic anhydrase 2 (Homo sapiens) (UniProt P00918). Nature of the assay: CAII small-molecule binders, profiling panel, biochemical, small-molecule microarray, Alexa647-labelled CAII (AID 1122). The following applies: CAII-A647 binding fluorescence, higher = more signal.
The nature of assay [6]: COS7 lysate on small-molecule microarray, probe aHis, 635 nm (AID 1123).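 Also: z-score combines 667nm fluorescence intensity with signal-to-noise per printed compound spot.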 As to conditions: COS7 cell lysate, fluorescence, higher = more signal.
Assay [7] is described as follows: compound binding in COS7 lysate, probe aLAP1, primary screen, cell lysate, small-molecule microarray (AID 1124).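 Also: lysate comes from COS7 cells expressing LAP1 and is applied at 0.3 µg/mL; score merges spot fluorescence near 667 nm with signal-to-noise over triplicate slides.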 As to conditions: probe aLAP1, fluorescence, higher = more signal.
Assay [8] deals with Sam68 (KHDRBS1). Description: Sam68 small-molecule binders, primary screen, biochemical, small-molecule microarray, 635 nm fluorescence (AID 1125).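 Also: score merges 667 nm channel intensity with signal to noise over triplicate slides.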 The following applies: small-molecule microarray binding, higher = more signal.
Assay [9] concerns Chordin-like protein 2 (CHRDL2). Nature of the assay: CHRDL2 small-molecule binders, primary screen, biochemical, small-molecule microarray, 635 nm fluorescence (AID 1126).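 Also: printed compound slides probed with Chrdl2 protein at 4 µg/mL for 1 h at 4 C; score merges 667 nm emission intensity with signal to noise over three replicate slides.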 As to conditions: small-molecule microarray binding, fluorescence 635 nm; higher = more signal.
The target in assay [10] is Concanavalin-A (Canavalia ensiformis) (UniProt P02866). Description: ConA small-molecule binders, primary screen, artefact control for SMM control protein annotation, biochemical, small-molecule microarray, Alexa647 label, 635 nm (AID 1127).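 Also: z combines 667 nm emission intensity with signal-to-noise across three replicate slides.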 The following applies: ConA-A647 binding fluorescence, higher = more signal.
Assay [11] can be described thus: anti-His antibody binders, primary screen, artefact control for SMM control protein annotation, biochemical, small-molecule microarray, 635 nm fluorescence (AID 1128).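 Also: score merges feature fluorescence with signal-to-noise for each printed compound spot.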 The following applies: anti-His Alexa647 antibody binding, higher = more signal.
Assay [12] deals with Human papillomavirus type 1a E7 protein (residues 1-88). Nature of the assay: HPV1a E7 small-molecule binders, primary screen, biochemical, small-molecule microarray, residues 1-88, 635 nm (AID 1129). The following applies: small-molecule microarray binding, fluorescence 635 nm; higher = more signal.
The target of assay [13] is Focal adhesion kinase 1 (Homo sapiens) (UniProt Q05397). Description: small-molecule microarray binders of FAK, primary screen, biochemical, 635/667 nm fluorescence, BSA, DTT (AID 1130).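 Also: composite of spot emission at 667 nm and signal to noise over triplicate slides.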 The following applies: PTK2 binding, 635 nm fluorescence, higher = more signal.
Assay [14] concerns Fibrinogen (Alexa647-labelled). Nature of the assay: fibrinogen binders on compound microarrays, profiling panel, artefact control for SMM control-protein annotation, biochemical, small-molecule microarray, 635/667 nm fluorescence (AID 1131).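 Also: z-score merges 667 nm fluorescence with per-spot signal-to-noise over triplicate slides.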 The following applies: fibrinogen-A647 binding fluorescence, higher = more signal.
Assay [15] deals with Follistatin (Homo sapiens) (UniProt P19883). Nature of the assay: follistatin binders on small-molecule microarrays, primary screen, biochemical, small-molecule microarray, 635/667 nm fluorescence (AID 1132). As to conditions: FST binding, 635 nm fluorescence, higher = more signal.
For assay [16], the target named is Fibroblast growth factor 2 (Homo sapiens) (UniProt P09038). Nature of the assay: FGF2 binders on small-molecule microarrays, primary screen, biochemical, small-molecule microarray, 635/667 nm fluorescence (AID 1133). As to conditions: small-molecule microarray binding, FGF2, fluorescence 635/667; higher = more signal.
Assay [17] in a line: mitochondrial membrane potential change in A549 cells, profiling panel, cell-based, JC-1 fluorescence, basal, 24 h, 100 nL (AID 1138).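 Also: A549 lung adenocarcinoma cells under basal conditions with no added stimulus; test concentration not given here.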 The following applies: higher = more signal.
The subject of assay [18] is Lefty1. Description: Lefty1 binders on small-molecule microarrays, primary screen, biochemical, small-molecule microarray, 635/667 nm fluorescence (AID 1139). As to conditions: small-molecule microarray binding, fluorescence 635/667; higher = more signal.
Assay [19] concerns wheat germ agglutinin (Triticum aestivum), Alexa647-labelled. Description: wheat germ agglutinin binders on compound microarrays, profiling panel, artefact control for SMM control-protein annotation, biochemical, small-molecule microarray, 635/667 nm fluorescence (AID 1140).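 Also: score merges 667 nm feature emission with signal to noise over triplicate slides.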 The following applies: WGA-A647 binding, 635 nm fluorescence, higher = more signal.
Assay [20] concerns the target Luciferin 4-monooxygenase (Photinus pyralis) (UniProt P08659). Nature of the assay: firefly luciferase enzyme inhibitors, primary screen, biochemical, luminescence, purified enzyme, 2006 set (AID 1141).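 Also: cell-free assay with purified firefly luciferase at 100 ng per well in PBS; test concentration not given here.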 As to conditions: SteadyGlo luminescence, 30 min, higher = more signal, called active from +8 up or from −8 down.

Follistatin (Homo sapiens), sequence (P19883 whole entry, looked up): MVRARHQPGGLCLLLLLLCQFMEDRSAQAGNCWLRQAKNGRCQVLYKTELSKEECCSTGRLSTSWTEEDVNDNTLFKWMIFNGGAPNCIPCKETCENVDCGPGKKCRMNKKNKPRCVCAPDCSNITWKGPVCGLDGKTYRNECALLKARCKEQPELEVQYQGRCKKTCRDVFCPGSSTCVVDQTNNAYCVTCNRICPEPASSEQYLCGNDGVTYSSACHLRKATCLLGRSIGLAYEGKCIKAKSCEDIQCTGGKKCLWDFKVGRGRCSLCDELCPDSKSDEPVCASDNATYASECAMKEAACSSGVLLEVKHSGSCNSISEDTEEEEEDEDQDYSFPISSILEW
Concanavalin-A (Canavalia ensiformis), sequence (P02866 whole entry, looked up): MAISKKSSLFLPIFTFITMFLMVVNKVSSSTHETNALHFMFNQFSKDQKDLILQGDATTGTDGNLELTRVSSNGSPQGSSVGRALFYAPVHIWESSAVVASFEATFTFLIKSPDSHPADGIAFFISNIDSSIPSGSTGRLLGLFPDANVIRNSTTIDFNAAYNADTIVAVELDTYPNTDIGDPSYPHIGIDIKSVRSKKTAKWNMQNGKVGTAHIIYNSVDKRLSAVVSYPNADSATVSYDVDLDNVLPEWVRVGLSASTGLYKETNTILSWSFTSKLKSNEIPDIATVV
Albumin (Bos taurus), sequence (P02769 whole entry, looked up): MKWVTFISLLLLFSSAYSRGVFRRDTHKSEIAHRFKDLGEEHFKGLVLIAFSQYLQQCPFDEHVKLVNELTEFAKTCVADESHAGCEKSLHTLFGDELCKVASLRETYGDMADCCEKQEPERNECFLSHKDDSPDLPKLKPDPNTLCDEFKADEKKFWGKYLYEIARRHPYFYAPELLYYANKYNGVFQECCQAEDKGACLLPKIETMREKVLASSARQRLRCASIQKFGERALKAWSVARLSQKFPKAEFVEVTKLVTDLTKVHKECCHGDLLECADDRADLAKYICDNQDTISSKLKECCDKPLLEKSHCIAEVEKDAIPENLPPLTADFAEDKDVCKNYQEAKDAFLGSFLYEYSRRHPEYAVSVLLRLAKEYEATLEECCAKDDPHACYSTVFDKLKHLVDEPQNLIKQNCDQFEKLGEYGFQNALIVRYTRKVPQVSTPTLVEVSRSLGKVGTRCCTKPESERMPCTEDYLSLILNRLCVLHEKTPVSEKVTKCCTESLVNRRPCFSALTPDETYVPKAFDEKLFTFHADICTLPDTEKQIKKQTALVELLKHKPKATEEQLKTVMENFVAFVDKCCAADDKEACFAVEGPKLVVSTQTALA
Fibroblast growth factor 2 (Homo sapiens), sequence (P09038 whole entry, looked up): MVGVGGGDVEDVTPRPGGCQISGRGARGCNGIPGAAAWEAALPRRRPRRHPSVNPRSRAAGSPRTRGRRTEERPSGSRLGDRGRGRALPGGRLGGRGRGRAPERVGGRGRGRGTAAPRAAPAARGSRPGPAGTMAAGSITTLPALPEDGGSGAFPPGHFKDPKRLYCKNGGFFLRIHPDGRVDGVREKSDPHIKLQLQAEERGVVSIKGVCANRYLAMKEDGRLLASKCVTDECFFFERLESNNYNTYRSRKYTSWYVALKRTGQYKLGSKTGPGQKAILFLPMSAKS
Focal adhesion kinase 1 (Homo sapiens), sequence (Q05397 whole entry, looked up): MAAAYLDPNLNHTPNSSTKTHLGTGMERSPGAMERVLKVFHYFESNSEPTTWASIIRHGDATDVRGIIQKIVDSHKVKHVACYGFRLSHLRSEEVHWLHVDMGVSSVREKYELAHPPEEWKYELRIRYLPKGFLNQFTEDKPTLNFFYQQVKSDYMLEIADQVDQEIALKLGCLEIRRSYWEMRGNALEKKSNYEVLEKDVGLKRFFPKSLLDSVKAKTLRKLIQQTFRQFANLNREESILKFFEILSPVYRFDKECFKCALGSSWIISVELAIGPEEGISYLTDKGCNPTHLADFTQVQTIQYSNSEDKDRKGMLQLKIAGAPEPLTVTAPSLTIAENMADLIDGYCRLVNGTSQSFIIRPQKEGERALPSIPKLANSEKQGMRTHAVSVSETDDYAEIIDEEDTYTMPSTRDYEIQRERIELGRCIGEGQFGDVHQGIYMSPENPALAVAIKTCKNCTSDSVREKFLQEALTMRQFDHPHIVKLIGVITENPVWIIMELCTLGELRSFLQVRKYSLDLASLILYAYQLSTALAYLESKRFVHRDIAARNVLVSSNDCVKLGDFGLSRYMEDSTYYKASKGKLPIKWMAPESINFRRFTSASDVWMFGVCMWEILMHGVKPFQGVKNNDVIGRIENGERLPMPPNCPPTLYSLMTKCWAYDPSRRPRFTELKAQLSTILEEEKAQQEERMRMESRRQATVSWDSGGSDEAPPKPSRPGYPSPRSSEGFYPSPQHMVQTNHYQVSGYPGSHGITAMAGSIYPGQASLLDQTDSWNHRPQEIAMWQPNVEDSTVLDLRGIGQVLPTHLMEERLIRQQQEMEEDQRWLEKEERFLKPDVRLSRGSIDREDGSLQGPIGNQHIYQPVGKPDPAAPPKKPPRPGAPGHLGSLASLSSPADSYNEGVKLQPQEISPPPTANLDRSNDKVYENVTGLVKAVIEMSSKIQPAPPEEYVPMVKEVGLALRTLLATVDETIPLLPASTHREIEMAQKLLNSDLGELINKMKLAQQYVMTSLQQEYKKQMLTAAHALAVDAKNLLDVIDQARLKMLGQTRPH
Luciferin 4-monooxygenase (Photinus pyralis), sequence (P08659 whole entry, looked up): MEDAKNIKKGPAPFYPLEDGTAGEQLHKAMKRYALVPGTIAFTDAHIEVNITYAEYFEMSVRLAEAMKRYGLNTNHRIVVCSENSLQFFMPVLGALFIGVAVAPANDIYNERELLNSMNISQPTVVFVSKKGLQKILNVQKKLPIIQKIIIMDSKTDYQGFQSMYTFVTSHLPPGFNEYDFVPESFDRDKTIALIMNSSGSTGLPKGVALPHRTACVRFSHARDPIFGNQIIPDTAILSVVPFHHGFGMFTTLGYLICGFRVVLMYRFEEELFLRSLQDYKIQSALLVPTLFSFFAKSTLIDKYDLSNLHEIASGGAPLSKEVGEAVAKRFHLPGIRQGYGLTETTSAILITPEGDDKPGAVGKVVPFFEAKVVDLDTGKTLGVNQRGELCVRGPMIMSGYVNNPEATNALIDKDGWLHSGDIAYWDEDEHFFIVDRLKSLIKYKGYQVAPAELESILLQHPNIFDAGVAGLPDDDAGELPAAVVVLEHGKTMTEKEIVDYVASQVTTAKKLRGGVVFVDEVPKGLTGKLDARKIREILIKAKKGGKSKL

Take `CO[C@H]1O[C@H](CO)[C@@H](OC(=O)Nc2ccccc2)[C@H](OC(=O)Nc2ccc3c(c2)OCO3)[C@@H]1OC(=O)Nc1ccc2c(c1)OCO2`: the composite z-score in assay [1] was 0.536; in assay [3], 0.0459; in assay [4], -0.101; in [5], 0.655; in assay [6], 2.17; in assay [7] it was 0.759. Moreover, the composite z-score was 1.3 in [8]; -0.17 in assay [9]; 1.12 in assay [10]; 2.53 in assay [11]; 1.2 in assay [12]; 1.02 in assay [13]. Also, the composite z-score in assay [14] turned out to be 0.771; in assay [15] it was 0.87; in assay [16] it was 0.0385; in assay [18] it was 0.563; in assay [19] it was 1.21. Besides, the composite Z-score in assay [2] is 0.741 (inactive). For the same compound, the figures for the z-score in [17] and in assay [20] were 1.18 and -5.6 (inactive), respectively.

With `COc1ccc([Si](C)(C)[C@H]2[C@H](CCO)O[C@@]3(C(=O)N(Cc4ccc(N5CCCCC5=O)cc4)c4ccccc43)[C@@H]2C)cc1`, the composite z-score was 0.643 in assay [1]; 0.25 in assay [3]; -0.0846 in assay [4]; 0.596 in assay [5]; 1.79 in assay [6]; 0.109 in assay [7]. The composite z-score is 1.3 in assay [8]; -0.0425 in assay [9]; 1.12 in assay [10]; 1.91 in assay [11]; 1.1 in [12]; 0.0098 in assay [13]. For the same compound, the composite z-score amounted to 0.903 in [14]; 1.3 in assay [15]; 0.753 in [16]; 1.36 in assay [18]; 1.14 in assay [19]. Also, the composite Z-score in [2] is -0.247 (inactive). The z-score in assay [17] was 1.33; in assay [20], -1.39 (inactive).

With `Cc1ccc(N2C(=O)c3ccccc3[C@@H](C(=O)NCc3ccccc3)[C@@H]2c2ccc(CO)cc2)nc1`, the composite z-score in [1] was -1.29; in [3], -0.0328; in assay [4], -0.0272; in [5], 0.451; in assay [6], 3.91; in assay [7] it was -0.0641. Further, the composite z-score in assay [8] was -0.931; in [9] it was 0.465; in [10] it was -1.28; in [11] it was -0.841; in [12], -1.26; in assay [13], -0.289. The composite z-score is -1.15 in assay [14]; 1.33 in assay [15]; 0.0049 in assay [16]; -0.114 in assay [18]; -1.19 in [19]. Besides, the composite Z-score in [2] is -0.816 (inactive). In addition, the z-score in assay [17] is 1.35; in [20] it was -0.635 (inactive).

For the compound `CCN1C(C)=C(C(=O)OC)[C@@H](c2ccccc2)N2C(=O)[C@](O)(C(=O)OC)[C@@H](c3ccccc3)C(C(C)=O)=C12`, the composite z-score in [1] was -0.647; in assay [3], 0.641; in assay [4], -0.0483; in assay [5] it was 0.916; in assay [6], -0.0995; in [7], -0.141. Further, the composite z-score in [8] is -0.0684; in assay [9], 0.708; in assay [10] it was -1.15; in [11] it was 0.189; in assay [12], 0.0108; in assay [13] it was -0.413. The composite z-score was -1.11 in assay [14]; 0.679 in assay [15]; 1.05 in assay [16]; 1.1 in assay [18]; -0.531 in [19]. Also, in [2], the composite Z-score is 0.319 (inactive). The z-score in assay [17] is -0.21; in [20], -1.03 (inactive).

In the case of `CC(C)(C)OC(=O)CC[C@]1(C(=O)NCCN2CCOCC2)N=C(c2ccc(OCCCO)cc2)O[C@H]1c1ccccc1CN=[N+]=[N-]`, the composite z-score is 0.433 in assay [1]; 0.145 in [3]; -0.057 in [4]; 0.865 in [5]; 2.05 in assay [6]; 0.663 in [7]. Also, the composite z-score was 1.32 in [8]; -1.1 in assay [9]; 0.922 in [10]; 2.63 in assay [11]; 1.17 in assay [12]; 1.17 in [13]. Moreover, the composite z-score in assay [14] is 0.75; in assay [15], -0.651; in assay [16], -0.962; in [18], -0.697; in assay [19], 1.31. Moreover, in [2], the composite Z-score was 0.192 (inactive). Besides, the z-score in [17] is 0.22; in assay [20] it was -0.736 (inactive).

For `O=C1OCC=C[C@H]2OC34C=CCN(Cc5ccccc5)C(=O)[C@H]3N(CCCCCO)C(=O)[C@@H]4[C@@H]12` (stereo not given in full), the composite z-score in [1] is -0.711; in [3], -0.231; in assay [4], -0.207; in assay [5], 0.605; in [6], 0.096; in assay [7], -0.493. Besides, the composite z-score in assay [8] was -0.673; in assay [9] it was -0.99; in [10] it was -1.11; in assay [11], -0.171; in [12], -0.614; in [13], 0.0672. Moreover, the composite z-score was -0.736 in [14]; -1.14 in assay [15]; -1.24 in [16]; -1.09 in assay [18]; -1.29 in [19]. In [2], the composite Z-score is 1.78 (inactive). Also, the figures for the z-score in [17] and in assay [20] were 0.0704 and -0.423 (inactive), respectively.
